# Test results from the supplement of paper PMC6992640.
# ± gives the standard deviation of the averaged measurements.
# Experiments:
# Test in all cases: cell viability (% of vehicle); higher = less cytotoxic
# HCI01 [1] = cells of a triple-negative basal-like breast cancer xenograft; details: 10 µM; 72 h
# HCI03 = cells of an ER-positive luminal breast cancer xenograft; details: 10 µM; 72 h
# HCI09 = cells of a triple-negative luminal androgen receptor type breast cancer xenograft; details: 10 µM; 72 h
# HCI11 = cells of an ER-positive luminal breast cancer xenograft; details: 10 µM; 72 h
# HCI13 = cells of an ER-positive luminal breast cancer xenograft; details: 10 µM; 72 h
# HCI16 = cells of a triple-negative basal-like breast cancer xenograft; details: 10 µM; 72 h
# UCD52 [2] = cells of a triple-negative basal-like breast cancer xenograft; details: 10 µM; 72 h
# WHIM2 [3] = cells of a triple-negative basal-like breast cancer xenograft; details: 10 µM; 72 h
# WHIM30 [4] = cells of a triple-negative basal-like breast cancer xenograft; details: 10 µM; 72 h
# HCI01 [5] = details: 1 µM; 72 h
# UCD52 [6] = details: 1 µM; 72 h
# WHIM2 [7] = details: 1 µM; 72 h
# WHIM30 [8] = details: 1 µM; 72 h
SMILES,cell viability (HCI01 [1]),cell viability (HCI03),cell viability (HCI09),cell viability (HCI11),cell viability (HCI13),cell viability (HCI16),cell viability (UCD52 [2]),cell viability (WHIM2 [3]),cell viability (WHIM30 [4]),cell viability (HCI01 [5]),cell viability (UCD52 [6]),cell viability (WHIM2 [7]),cell viability (WHIM30 [8])
Cc1cccc(Cc2cnc[nH]2)c1C.Cl [Detomidine HCl],118 ± 4,114,96.9 ± 30,97.2,79.4 ± 6.8,92,84.9 ± 4.3,85.5 ± 32,135 ± 3,,,,
CCC1(c2ccc(N)cc2)CCC(=O)NC1=O (stereo unspecified) [Aminoglutethimide],108 ± 13,113,103 ± 12,103,112 ± 12,103,93.01 ± 0.41,88.9 ± 8,108 ± 2.7,,,,
C=CCC1(O)CCC2C3CCC4=CC(=O)CCC4=C3C=CC21C (stereo unspecified) [Altrenogest],172 ± 56,125,65.5 ± 13,78.7,137 ± 7.6,150,83.1 ± 6.5,107 ± 12,141 ± 8.9,,,,
C[C@@H]1CC[C@H]2[C@@H](C)C(=O)O[C@@H]3OC4(C)CC[C@@H]1[C@]32OO4 [Artemisinine],125 ± 38,139,91.1 ± 1.5,102,95.7 ± 11,153,97.45 ± 0.15,93.9 ± 15,96.3 ± 17,,,,
CN(C)C(=O)Oc1ccc[n+](C)c1.[Br-] [Pyridostigmine Bromide],104 ± 11,120,103 ± 3.5,92.1,136 ± 13,105,72 ± 2.6,96.8 ± 6.6,101 ± 3.2,,,,
C[N+](C)(C)CC(=O)O.[Cl-] [Betaine hydrochloride],111 ± 4.8,123,95.3 ± 4.7,103,113 ± 11,122,82 ± 6.6,95.5 ± 6.1,107 ± 2.4,,,,
Cc1cc(O)ccc1Cl [Chlorocresol],114 ± 41,120,88.6 ± 17,85.9,77.6 ± 8.4,107,87.1 ± 2.5,98.6 ± 25,91.9 ± 1.3,,,,
Cc1cccc(C(C)c2cnc[nH]2)c1C (stereo unspecified) [Dexmedetomidine],129 ± 5.7,106,90.4 ± 10,105,103 ± 16,148,92.7 ± 0.94,106 ± 9.5,120 ± 5.1,,,,
Cc1cc(C(C#N)c2ccc(Cl)cc2)c(Cl)cc1NC(=O)c1cc(I)cc(I)c1O (stereo unspecified) [Closantel],29.4 ± 6.5,104,17.7 ± 1.8,85.7,37 ± 7.8,105,61.5 ± 2.6,37.6 ± 13,87.6 ± 4,88.8,91.3,105,82.7
O=C(OC1CC2CCC(C1)[N+]21CCCC1)C(O)(c1ccccc1)c1ccccc1.[Cl-] (stereo unspecified) [Trospium chloride],158 ± 1.6,119,112 ± 5.4,124,157 ± 39,165,101 ± 10,110 ± 14,121 ± 3.2,,,,
COc1cc2c(c(OC)c1OC)-c1ccc(OC)c(=O)cc1C(NC(C)=O)CC2 (stereo unspecified) [Colchicine],141 ± 19,109,120 ± 4.5,102,44.3 ± 2.3,108,146 ± 28,96 ± 9,145 ± 7.8,,,,
CCCCCCCCCCCCCCCC[N+](C)(C)C.[Br-] [Cetrimonium Bromide (CTAB)],44.3 ± 15,56.5,21.7 ± 7.3,72,26.9 ± 2,69.1,37.5 ± 1.9,42.4 ± 8.1,35.6 ± 1.7,87.8,75.6,74.2,49.2
CC1C=CC=CCCC=CC=CC=CC=CC(OC2OC(C)C(O)C(N)C2O)CC2OC(O)(CC(O)C(O)CCC(O)CC(O)CC(O)CC(=O)OC(C)C(C)C1O)CC(O)C2C(=O)O (stereo unspecified) [Nystatin (Fungicidin)],121 ± 47,139,128 ± 2.6,98.5,167 ± 21,150,118 ± 0.94,96.5 ± 1.8,147 ± 6.6,,,,
Cc1cccc(C(C)c2cnc[nH]2)c1C.Cl (stereo unspecified) [Medetomidine HCl],108 ± 7.7,102,93.2 ± 21,103,100.9 ± 1,95.4,87.4 ± 2.9,89.3 ± 22,113 ± 5.8,,,,
C=CCN1CCC23c4c5ccc(O)c4OC2C(=O)CCC3(O)C1C5.Cl (stereo unspecified) [Naloxone HCl],124 ± 20,125,101 ± 18,93.5,130 ± 23,112,74.1 ± 13,86 ± 15,91.4 ± 2.9,,,,
NC(=O)CN1CC(O)CC1=O (stereo unspecified) [Oxiracetam],111 ± 16,115,98.3 ± 9.9,71,123 ± 12,126,117 ± 3.4,112 ± 15,134 ± 8.7,,,,
C=C1CC2C(CCC3(C)C(=O)CCC23)C2(C)C=CC(=O)C=C12 (stereo unspecified) [Exemestane],166 ± 17,103,101 ± 14,124,150 ± 6.5,124,159 ± 17,128 ± 28,151 ± 15,,,,
CC(C)N(CCNC(=O)CN1CCCC1=O)C(C)C [Pramiracetam],85.1 ± 58,155,101 ± 9.4,110,120 ± 2.3,129,108 ± 2.9,119 ± 11,,,,,
Oc1cc(Cl)ccc1Oc1ccc(Cl)cc1Cl [Triclosan],73.5 ± 14,109,41.7 ± 24,71.7,66.4 ± 20,137,97.1 ± 9.6,49.5 ± 1.1,109.3 ± 1,,,,

SMILES,cell viability (HCI01 [1]),cell viability (HCI03),cell viability (HCI09),cell viability (HCI11),cell viability (HCI13),cell viability (HCI16),cell viability (UCD52 [2]),cell viability (WHIM2 [3]),cell viability (WHIM30 [4]),cell viability (HCI01 [5]),cell viability (UCD52 [6]),cell viability (WHIM2 [7]),cell viability (WHIM30 [8])
Cc1cccc(C)c1NC(=O)CN1CCCC1=O [Nefiracetam],124 ± 21,128,99.9 ± 6.5,91.9,149 ± 33,113,74.9 ± 0.92,85.6 ± 9.6,165 ± 5.6,,,,
CCOC(=O)c1cncn1C(C)c1ccccc1 (stereo unspecified) [Etomidate],114 ± 2.7,89.8,96.6 ± 3.1,90.1,103 ± 14,77.5,88.6 ± 2.2,81.8 ± 20,117 ± 6.2,,,,
O=P1(N(CCCl)CCCl)NCCCO1 (stereo unspecified) [Cyclophosphamide],107 ± 4.7,98,104.9 ± 0.44,88.5,112 ± 5.9,80.3,99.09 ± 0.21,79.86 ± 0.25,115 ± 14,,,,
CCCCCCCCCCCC[N+](C)(C)CCOc1ccccc1.[Br-] [Domiphen Bromide],34.9 ± 13,48.7,24.1 ± 1.5,50.1,41.3 ± 10,46.4,27.6 ± 1.8,44 ± 14,28.4 ± 4.7,88.5,80.4,81.7,57.1
CCCCCCCCCCCCCCCC[n+]1ccccc1.[Cl-] [Cetylpyridinium Chloride],32.9 ± 12,44.4,16.9 ± 3.2,53.1,25 ± 4.5,42.1,24.2 ± 1.9,36.7 ± 13,28.1 ± 0.9,92.7,67.6,63.4,52.8
Cc1cccc(C(C)c2cnc[nH]2)c1C.Cl (stereo unspecified) [Dexmedetomidine HCl],110 ± 1.2,103,91.2 ± 26,103,82.7 ± 11,89.9,86.7 ± 1.2,72.3 ± 17,112.3 ± 0.75,,,,
COc1ccc(C(CN(C)C)C2(O)CCCCC2)cc1.Cl (stereo unspecified) [Venlafaxine],103 ± 4.2,139,99.26 ± 0.21,103,124 ± 11,106,119 ± 17,118 ± 10,169 ± 35,,,,
CC(NC(C)(C)C)C(=O)c1cccc(Cl)c1.Cl (stereo unspecified) [Bupropion hydrochloride],101 ± 2.5,109,99.6 ± 20,85.6,103 ± 1.1,113,90.5 ± 14,104 ± 5.2,121 ± 10,,,,
CCC1(c2cccc(O)c2)CCCCN(C)C1.Cl (stereo unspecified) [Meptazinol HCl],69.9 ± 42,141,98.1 ± 10,94,111 ± 5,112,85.7 ± 6,91.8 ± 33,181.3 ± 0.74,,,,
Cc1cc(C(C#N)c2ccc(Cl)cc2)c(Cl)cc1NC(=O)c1cc(I)cc(I)c1[O-].[Na+] (stereo unspecified) [Closantel Sodium],34.4 ± 1.9,114,17.978 ± 0.0048,93.2,35.4 ± 2.9,96.3,68.1 ± 7.7,44.6 ± 10,52.7 ± 0.69,93.1,90.9,106,88.2
CNC1CC(N)C(O)C(OC2OC(CO)C(O)C3OC4(OC(C(N)CO)C(O)C(O)C4O)OC23)C1O (stereo unspecified) [Hygromycin B],66.3 ± 21,70.2,122 ± 75,110,114.5 ± 1.1,94.3,87.4 ± 22,97.2 ± 1.2,88.3 ± 23,,,,
O=C(O)c1nn(Cc2ccc(Cl)cc2Cl)c2ccccc12 [Lonidamine],88.9 ± 18,112,92.9 ± 6.3,82.9,85.1 ± 8.5,124,82.6 ± 1.7,80.2 ± 32,138.9 ± 1.1,,,,
CCCC[N+]1(C)[C@@H]2C[C@@H](OC(=O)[C@H](CO)c3ccccc3)C[C@H]1[C@@H]1O[C@@H]12 (stereo partly specified) [Scopolamine butylbromide],105 ± 5.4,116,88.8 ± 19,97.3,97.4 ± 2.5,119,100.7 ± 0.64,137 ± 14,133 ± 4.2,,,,
C[N+]1(C)CCCC(OC(=O)C(O)(c2ccccc2)c2ccccc2)C1.[Br-] (stereo unspecified) [Mepenzolate Bromide],109 ± 6.9,133,103 ± 5.9,108,133 ± 27,108,87.5 ± 8.5,98.1 ± 7.5,128 ± 2.7,,,,
Cc1cccc(C)c1NC1=NCCCS1.Cl [Xylazine HCl],159 ± 36,120,110 ± 12,115,105 ± 6.4,124,92.3 ± 11,120 ± 7,127 ± 8,,,,
CCCN1CC(CSC)CC2c3cccc4[nH]cc(c34)CC21.CS(=O)(=O)O (stereo unspecified) [Pergolide mesylate],107.1 ± 0.5,92.4,106 ± 8.8,87.6,98.3 ± 5.6,124,76.5 ± 1.3,101 ± 14,110 ± 12,,,,
CC1CNCCc2ccc(Cl)cc21.Cl (stereo unspecified) [Lorcaserin HCl],96.6 ± 5.8,110,100 ± 5.7,81.3,94.9 ± 12,106,90.3 ± 3.9,82.89 ± 0.73,111.3 ± 0.19,,,,
CC(O)(CS(=O)(=O)c1ccc(F)cc1)C(=O)Nc1ccc(C#N)c(C(F)(F)F)c1 (stereo unspecified) [Bicalutamide],108 ± 8.9,113,90.6 ± 13,90.2,127 ± 3.6,108,89.7 ± 11,90.2 ± 6.4,108 ± 3.1,,,,
CN(C)C1C(=O)C(C(N)=O)=C(O)C2(O)C(=O)C3=C(O)c4c(O)cccc4C(C)(O)C3C(O)C12 (stereo unspecified) [Oxytetracycline (Terramycin)],83 ± 9.9,126,108 ± 23,85.3,115 ± 6.2,122,99.8 ± 2.1,72.1 ± 17,121 ± 4.7,,,,
